RAM network inh: blocks the yeast RAM network; S. cerevisiae dse1pr::URA3 reporter, 5-FOA growth OD615, 2 d; analog-sensitive cbk1-as2 kinase mutant strain; inhibition, % at 50 µM; 1.8% of 190,000 active; AID 868;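 active = inhibition above a set limit, 3 SD over mean compound inhibition, cut at about 8.4% in these data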;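 note: inhibition rescues growth on 5-FOA so higher OD means more RAM inhibition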
NR1D1 modulator: modulates human Rev-erb alpha binding to DNA; P20393; Rev-erbα–FITC-DNA binding, fluorescence polarization, 90 min; activity, % at 10 µM; 0.79% of 370,000 active;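 active = activity above about 14%, limit read from the data; passing the limit was not always enough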
EP2 mod: modulates human prostaglandin E2 receptor EP2 signaling; P43116; EP2-expressing cells, cAMP HTRF FRET, PGE2 co-stimulation; induction, % at 25 µM; 0.83% of 260,000 active; AID 940;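 active = compounds whose cAMP rise, as percent of the full-agonist control response, exceeds 60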;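 note: rat C6 glioma line stably carrying human EP2 under a CMV promoter; the protocol text gives 20 µM as final concentration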
Target sequence (P43116 whole entry, looked up): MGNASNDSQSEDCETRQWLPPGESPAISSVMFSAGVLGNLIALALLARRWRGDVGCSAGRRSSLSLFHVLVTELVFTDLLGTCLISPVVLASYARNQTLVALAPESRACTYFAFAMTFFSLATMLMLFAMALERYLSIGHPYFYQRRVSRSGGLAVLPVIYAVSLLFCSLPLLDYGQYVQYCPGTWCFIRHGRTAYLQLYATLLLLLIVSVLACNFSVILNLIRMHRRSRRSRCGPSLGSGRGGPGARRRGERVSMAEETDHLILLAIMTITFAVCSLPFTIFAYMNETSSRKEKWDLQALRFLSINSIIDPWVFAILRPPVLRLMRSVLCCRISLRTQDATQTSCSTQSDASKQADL
SKN-1 inh: C. elegans SKN-1 inhibition; C. elegans VP596 Pgst-4::GFP/RFP ratio, acrylamide-induced, 24 h; inhibition, % at 21.8 µM; 0.49% of 360,000 active;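 active = interference check ratio from 0.5 to 1.5 plus GFP to RFP signal ratio inhibition reaching or exceeding a fixed threshold, cut at about 30% in these data, passing the limit was not always enough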
PG9 binder: small molecules binding HIV-1 gp120 antibody PG9; TR-FRET gp120-PG9 antibody binding; 0.43% of 360,000 active; inhibition, % at 6.7 µM; in the data active = inhibition above about 8.5%
PGE2 EP2 inh: blocks the human prostaglandin E2 receptor EP2. C6 glioma cells expressing human EP2, cAMP TR-FRET; cells stimulated with saturating PGE2. inhibition, % at 25 µM. 0.52% of 260,000 active. AID 1422;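 active = percent inhibition above 40 after rounding to a whole number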;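 note: rat C6 glioma host cells with rolipram phosphodiesterase inhibitor present; the protocol text gives 20 µM as final concentration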
RAM 5-FOA: RAM network inhibitors in efflux-deficient yeast; 1,200 tested, under 10 active; max inhibition, %; shares compounds with RAM network inh; S. cerevisiae efflux-deficient reporter strain, 5-FOA growth OD615, 2 days; call rule not given here
Each line names hits and unclear results; the compound was inactive in the other large screens (follow-up assays come after a bar, where shown). Hits are enriched below; roughly 2.9% of the tested compounds scored in any of these assays.

Nc1ccc(C(=O)c2cccs2)cc1[N+](=O)[O-]	RAM network inh 13.0 | RAM 5-FOA inactive
CCOC(=O)c1sc(NC(=O)CCCCCN2C(=O)c3cccc4cccc(c34)C2=O)nc1C	none
COc1ccc(/C=C/C(=O)c2c(O)c(OC)c3occc3c2OC)cc1	RAM network inh 12.2 | RAM 5-FOA inactive
COc1ccc(OC)c(/C=C/C(=O)OCC(=O)Nc2cccc(Oc3ccccc3)c2)c1	RAM network inh 13 | RAM 5-FOA inactive
Cc1ccc2cc(CN(Cc3cccs3)C(c3nnnn3C3CCCCC3)C(C)C)c(=O)[nH]c2c1 (stereo not drawn)	none (no result: RAM network inh, NR1D1 modulator, SKN-1 inh, PG9 binder)
CC(C)(C)n1nnnc1C(c1cccnc1)N(Cc1ccccc1)Cc1ccco1 (stereo not drawn)	none
CCOC(=O)C(=Cc1ccc(OCc2ccc([N+](=O)[O-])cc2)c(OC)c1)C(=O)OCC	RAM network inh 16 | RAM 5-FOA inactive
CC(C)c1ccc(CNC(=O)CSCC(=O)Nc2ccc3ccccc3c2)cc1	RAM network inh 13 | RAM 5-FOA inactive
CCCSc1nc2sc3c(c2c(=O)n1CC)CCCC3	none (no result: RAM network inh, NR1D1 modulator, SKN-1 inh, PG9 binder)
CC(C)CNS(=O)(=O)c1ccc(CCC(=O)Nc2cc(Cl)ccc2Oc2ccccc2)cc1	RAM network inh 13 | RAM 5-FOA inactive
N#Cc1c(C(F)(F)F)cc(C2CC2)nc1N1CCCC1	RAM network inh 14 | RAM 5-FOA inactive
CCOC(=O)CC(=O)CSc1nc(N)c(C#N)c(-c2ccc(Cl)cc2)c1C#N	RAM network inh 13 | RAM 5-FOA inactive
Cc1cc(C)nc(Sc2cn3ccsc3n2)n1	none (no result: RAM network inh, NR1D1 modulator, SKN-1 inh, PG9 binder)
Cc1ccc2c(CC(=O)NCCn3cncn3)coc2c1	none (no result: RAM network inh, NR1D1 modulator, SKN-1 inh, PG9 binder)
O=C(OCc1ccccc1F)c1ccc2c(c1)-c1ccccc1C2=O	RAM network inh 13 (no result: PG9 binder) | RAM 5-FOA inactive
COc1cc(OC)cc(-c2nnc(SCc3cccc(C(=O)O)c3)o2)c1	RAM network inh 14 | RAM 5-FOA inactive
CCCOc1ccc(N2CC(C(=O)Nc3ccc(F)cc3F)CC2=O)cc1 (stereo not drawn)	none (no result: RAM network inh, NR1D1 modulator, SKN-1 inh, PG9 binder)
COc1ccc(/C=C2\Sc3ccccc3C2=O)cc1I	none (no result: RAM network inh, NR1D1 modulator, SKN-1 inh, PG9 binder)
Cc1ccc(/C=C/C(=O)OCC(=O)Nc2ccccc2Sc2ccccc2)cc1	RAM network inh 19 | RAM 5-FOA inactive
COc1cccc(C2Nc3ccc(C(=O)O)cc3C3C4CCC(C4)C23)c1OC (stereo not drawn)	none (no result: RAM network inh, NR1D1 modulator, SKN-1 inh, PG9 binder)
Cc1cc2c(cc3c(=O)n(CC(=O)NCCCc4ccccc4)nc(C)n32)o1	none (no result: RAM network inh, NR1D1 modulator, SKN-1 inh, PG9 binder)
Cc1ccc(/C=N/NC(=O)CCCOc2ccc(Cl)cc2Cl)cc1	RAM network inh 12.3 | RAM 5-FOA inactive
O=C(Nc1cccc(C(F)(F)F)c1)C1CCCCC1	RAM network inh 22 | RAM 5-FOA inactive
CCOc1cc(C2Nc3ccccc3C(=O)N2c2ccc(F)cc2)ccc1OCC#N (stereo not drawn)	none (no result: RAM network inh, NR1D1 modulator, SKN-1 inh, PG9 binder)
Cc1nc2c(-c3ccc(F)cc3)c(C)nn2c(NCCCO)c1C	none (no result: RAM network inh, NR1D1 modulator, SKN-1 inh, PG9 binder, PGE2 EP2 inh)
C=CCN(CC=C)S(=O)(=O)c1ccc(NC(=S)NC(=O)Cc2ccc(OC)cc2)cc1	RAM network inh 19 | RAM 5-FOA inactive
Cc1noc(C)c1CCC(=O)N1CCCC(c2nc3ccccc3c(=O)[nH]2)C1 (stereo not drawn)	none (no result: RAM network inh, NR1D1 modulator, SKN-1 inh, PG9 binder)
COC(=O)CCSc1cc([N+](=O)[O-])cc2c1c(C1OCCO1)nn2-c1ccccc1	RAM network inh 14 | RAM 5-FOA inactive
COc1ccc(CN2CCC(O)(c3ccccc3F)CC2)cc1Cc1c(C)noc1C	none (no result: RAM network inh, NR1D1 modulator, SKN-1 inh, PG9 binder)
COc1ccc(CCN2C(=O)C(O)=C(C(=O)c3ccco3)C2c2cccc(O)c2)cc1OC (stereo not drawn)	none (no result: RAM network inh, NR1D1 modulator, SKN-1 inh, PG9 binder)
CCSC1=N/C(=C\c2ccc3c(c2)OCO3)C(=O)S1	RAM network inh 15 | RAM 5-FOA inactive
CCCCOc1ccc(S(=O)(=O)Nc2cc(OC)ccc2OC)cc1	RAM network inh 11 | RAM 5-FOA inactive
CC1CCN(c2nc3c(c(=O)[nH]2)CN(Cc2ccc(N4CCOCC4)cc2)CC3)CC1	none (no result: RAM network inh, NR1D1 modulator, SKN-1 inh, PG9 binder)
CCOC(=O)c1c(C)c(C)n(Cc2cccc(OC)c2OC)c1C	none
O=C(CN(Cc1cccs1)C(=O)CSc1nnc(COc2ccccc2)o1)NC1CCCC1	RAM network inh 17 | RAM 5-FOA inactive
CCOc1ccccc1NC(=O)C(OC(=O)c1ccc(CC)cc1)c1ccccc1 (stereo not drawn)	RAM network inh 14.7 | RAM 5-FOA inactive
CCCOc1ccc(/C=C/C(=O)Nc2ccc([N+](=O)[O-])cc2)cc1	RAM network inh 13 (no result: PGE2 EP2 inh) | RAM 5-FOA inactive
CCSC1=N/C(=C\c2ccc(-c3ccccc3[N+](=O)[O-])o2)C(=O)S1	RAM network inh 14 | RAM 5-FOA inactive
Cc1cc2c(s1)c1cnn(CC(=O)NC3CCCC3)c(=O)c1n2Cc1ccc(F)cc1	none (no result: RAM network inh, NR1D1 modulator, SKN-1 inh, PG9 binder, PGE2 EP2 inh)
N#CCCCSc1nnc(-c2ccc(Cl)cc2)n1-c1ccccc1	RAM network inh 15 | RAM 5-FOA inactive
CCn1cnc2sc(C)c(-c3ccc(Cl)cc3)c2c1=O	none (no result: RAM network inh, NR1D1 modulator, SKN-1 inh, PG9 binder)
OC(CN1CCC2(CC1)CC(O)c1ccc3ccccc3c1O2)c1ccccc1 (stereo not drawn)	none (no result: RAM network inh, NR1D1 modulator, SKN-1 inh, PG9 binder)
O=C1/C(=C\c2cccnc2)Sc2ccccc21	none
Cc1cc2cc3c(cc2n2c(SCC(=O)N4c5ccccc5CC4C)nnc12)OCO3 (stereo not drawn)	none (no result: RAM network inh, NR1D1 modulator, SKN-1 inh, PG9 binder)
Cc1ccc(Cl)cc1N1CCN(S(=O)(=O)c2ccc3[nH]c(=O)c(=O)[nH]c3c2)CC1	RAM network inh 12 | RAM 5-FOA inactive
COc1ccc(C2C(C(N)=O)=C(C)Nc3nc(-c4ccccc4)nn32)cc1OC (stereo not drawn)	none
COc1cc(/C=C(\C#N)c2ccccn2)ccc1OCc1ccc(Cl)cc1	RAM network inh 12 | RAM 5-FOA inactive
O=C(OCC#CCSc1nnc(-c2cccc3ccccc23)o1)c1cccs1	RAM network inh 14.5 | RAM 5-FOA inactive
C=CCc1cccc(/C=N/NC(=O)C(C)Nc2ccc(C)cc2)c1O (stereo not drawn)	RAM network inh 16 | RAM 5-FOA inactive
CCc1cc2ccc(C)cc2nc1SCC(=O)N1CCCCC1	none (no result: RAM network inh, NR1D1 modulator, SKN-1 inh, PG9 binder)
Cc1ccc(CS/C(Nc2ccccc2C)=C(\C#N)C(=O)NCc2ccco2)c(C)c1	RAM network inh 13 | RAM 5-FOA inactive
Fc1ccc(-c2cc(-c3cccs3)cc(-c3ccccc3)n2)cc1	none (no result: RAM network inh)
O=C(/C=C/c1cccc(C(F)(F)F)c1)Nc1cccc(C(F)(F)F)c1	RAM network inh 12 | RAM 5-FOA inactive
COc1ccc(CC(=O)Nc2cc(S(=O)(=O)N3CCOCC3)ccc2N2CCCC2)cc1	none (no result: RAM network inh, EP2 mod, PGE2 EP2 inh)
Cc1ccc(OCC(=O)Nc2sc3c(c2C(=O)NCC2CCCO2)CCCC3)cc1 (stereo not drawn)	none (no result: RAM network inh, NR1D1 modulator, SKN-1 inh, PG9 binder)
CC(=O)Nc1sc(N/N=C/c2ccccc2)nc1-c1ccc(C)cc1	none (no result: RAM network inh)
Cc1nn(-c2ccc(F)cc2)c2sc(C(=O)OC3CCOC3=O)cc12 (stereo not drawn)	none (no result: EP2 mod)

Source: PubChem BioAssay
